Measurements as given in PubChem BioAssay AID1224858 (National Center for Advancing Translational Sciences (NCATS), 2016).
Inconclusive results are not listed. Unmarked numbers belong to inactive results. Activity calls are given as the source filed them. Calls come from the whole dose curve; as a rule, active = well fitted inhibition curve with a large enough effect; inconclusive = small, poorly fitted or top-dose-only effect; inactive = no such curve, though single readings can be large or run the other way.

Assay: Confirmation assay for measurement of the activity of small molecule inhibitors on Zika virus induced Caspase-3 activity in human astrocytes
Conditions: ZIKV-induced caspase-3/7 luminescence, 6 h; series mostly up to 46.1 µM; activity, negative = inhibition: at the top concentration
In short: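 Percent inhibition was derived from Caspase-Glo 3/7 luminescence, scaled between uninfected cells and ZIKV-infected cells. Astrocytes got compound 1 h before 2 FFU/cell ZIKV, then 6 h infection at 37 C.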

Q: With CN1CC(=O)N2C(Cc3c([nH]c4ccccc34)[C@H]2c2ccc3c(c2)OCO3)C1=O (stereo partly specified) as the compound, how does the “activity, negative = inhibition” value read?
A: 9.65%

Q: With COc1ccc(CC2=NN3C([C@@H](CCc4ccccc4)[C@@H](C)O)=NC(C)C3C(=O)N2)cc1OC (stereo partly specified) as the compound, how does the “activity, negative = inhibition” value read?
A: -7.76%

Q: For CC(=C(CCOC(=O)C(C)C)SSC(CCOC(=O)C(C)C)=C(C)N(C=O)Cc1cnc(C)nc1N)N(C=O)Cc1cnc(C)nc1N, which “activity, negative = inhibition” value is on record?
A: -20.1%

Q: With CCCC(=O)OC[C@@H](OC(=O)CCC)[C@@H](OC(=O)CCC)[C@H](Cn1c2nc(=O)[nH]c(=O)c-2nc2cc(C)c(C)cc21)OC(=O)CCC as the compound, how does the “activity, negative = inhibition” value read?
A: -26.4%

Q: Which “activity, negative = inhibition” value does the source give for COc1ccnc2c1CCCCC2S(=O)c1nc2ccccc2[nH]1 (stereo unspecified) here?
A: 54%

Q: For O=c1oc2cc(O)ccc2s1, which “activity, negative = inhibition” value is on record?
A: -9.23%

Q: For CN(C)c1ccc2cc(C(=O)N[C@@H](CCCN=C(N)CCl)C(=O)NCc3ccccc3)ccc2c1, which “activity, negative = inhibition” value is on record?
A: -11.3%

Q: Which Potency does the source give for Cc1cc(O)c2c(c1)C(=O)c1cc(O)cc(O)c1C2=O here?
A: 2.75 µM (active)

Q: For COc1cc2nc(-c3ccc(N4CCN(C)CC4)cc3)nc(NCCN3CCOCC3)c2cc1OC, which “activity, negative = inhibition” value is on record?
A: -9.03%

Q: Which “activity, negative = inhibition” value does the source give for CC[C@]1(O)C[C@H]2CN(CCc3c([nH]c4ccccc34)[C@@](C(=O)OC)(c3cc4c(cc3OC)N(C=O)[C@H]3[C@@](O)(C(=O)OC)[C@H](OC(C)=O)[C@]5(CC)C=CCN6CC[C@]43[C@@H]65)C2)C1 here?
A: 4.34%

Q: For CC(=NNC(=S)N1CCC1)c1ccccn1, which “activity, negative = inhibition” value is on record?
A: 48.5%

Q: With COc1cccc(-c2cc(=O)c3ccccc3o2)c1N as the compound, how does the Potency read?
A: 6.9 µM (active)

Q: For CCOCCOC(=O)/C=C/c1ccc(OC)cc1, which “activity, negative = inhibition” value is on record?
A: -28.8%

Q: With COc1cc(NC(C)CCCN)c2ncccc2c1 (stereo unspecified) as the compound, how does the “activity, negative = inhibition” value read?
A: 3.92%

Q: Which “activity, negative = inhibition” value does the source give for Nc1ccc(O)c(C(=O)O)c1 here?
A: -0.275%

Q: With c1ccc2[nH]c(-c3cscn3)nc2c1 as the compound, how does the Potency read?
A: 9.75 µM (active)

Q: With O=C(O)[C@@H](c1ccc(OCc2ccc3ccccc3n2)cc1)C1CCCC1 as the compound, how does the Potency read?
A: 8.69 µM (active)

Q: With CC(=Cc1ccccc1)C=C1SC(=S)N(CC(=O)O)C1=O as the compound, how does the Potency read?
A: 19.5 µM (active)

Q: With Cc1cccc(/C=C/c2ccccc2)n1 as the compound, how does the Potency read?
A: 10.9 µM (active)

Q: Which Potency does the source give for O=C(Nc1ccc([N+](=O)[O-])cc1Cl)c1cc(Cl)ccc1O here?
A: 1.73 µM (active)

Q: Which “activity, negative = inhibition” value does the source give for CC1=C(CO)C(=O)O[C@@H]([C@@H](C)[C@H]2CC[C@H]3[C@@H]4C[C@H]5O[C@]56[C@@H](O)C=CC(=O)[C@]6(C)[C@@H]4CC[C@]23C)C1 here?
A: -6.03%

Q: Which Potency does the source give for Cc1nc(-c2ccc(OCC(C)C)c(C#N)c2)sc1C(=O)O here?
A: 2.18 µM (active)

Q: For Nc1ccc(-c2ccc3ccccc3n2)cc1, which Potency is on record?
A: 4.35 µM (active)

Q: For O=C(Nc1ccc(OC(F)(F)F)cc1)c1sccc1NCc1ccnc2ccccc12, which Potency is on record?
A: 7.74 µM (active)

Q: With CCCCCCCCCCCC(=O)[O][Sn]([CH2]CCC)([CH2]CCC)[O]C(=O)CCCCCCCCCCC as the compound, how does the “activity, negative = inhibition” value read?
A: -15%

Q: With CNC1[C@H](O)C(O[C@@H]2C(O)C(O[C@H]3O[C@H]([C@@H](C)NC)CC[C@H]3N)[C@@H](N)C[C@H]2N)OC[C@]1(C)O (stereo partly specified) as the compound, how does the “activity, negative = inhibition” value read?
A: 27.9%

Q: Which Potency does the source give for Oc1cc(O)cc(/C=C/c2ccc(O)c(O)c2)c1 here?
A: 6.9 µM (active)

Q: For CCCCCCOc1ccccc1C(N)=O, which “activity, negative = inhibition” value is on record?
A: -10.9%

Q: For COc1ccc(C=CC(=O)Nc2ccccc2C(=O)O)cc1OC, which Potency is on record?
A: 17.3 µM (active)

Q: With Cc1oncc1C(=O)Nc1ccc(C(F)(F)F)cc1 as the compound, how does the Potency read?
A: 3.88 µM (active)

Q: With CC(C(=O)O)c1ccc(C(=O)c2ccccc2)s1 (stereo unspecified) as the compound, how does the Potency read?
A: 6.15 µM (active)

Q: Which “activity, negative = inhibition” value does the source give for C[C@@H](N)c1ccc(C(=O)Nc2ccnc3[nH]ccc23)cc1 here?
A: 0.169%

Q: Which “activity, negative = inhibition” value does the source give for CCN1CCC(n2cc(CNc3cc(Cl)c4ncc(C#N)c(Nc5ccc(F)c(Cl)c5)c4c3)nn2)CC1 here?
A: -8.22%

Q: Which “activity, negative = inhibition” value does the source give for O[C@@H](COc1cccc2ncccc12)CN1CCN(C2c3ccccc3[C@@H]3[C@H](c4ccccc42)C3(F)F)CC1 (stereo partly specified) here?
A: 21.8%

Q: With CCCCCNC(=O)N1CCC(CN(Cc2ccc(Cl)cc2)Cc2ccc([N+](=O)[O-])s2)C1 (stereo unspecified) as the compound, how does the “activity, negative = inhibition” value read?
A: 17.4%

Q: Which Potency does the source give for Clc1ccccc1-c1nc(-c2ccncc2)no1 here?
A: 6.15 µM (active)
